KCNQ2 pot: KCNQ2 (rat) channel potentiation | CHO-K1 KCNQ2, FluxOR thallium flux fluorescence; stronger effect = higher value | hit rate 0.54% among 310,000 | B-score at 10 µM;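 active = fluorescence ratio B-score at least 3 SD of library B-scores, with initial fluorescence B-score within 3 of them, cut at about 5.3 in these data; same plate scores as AID 2156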;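 also: B-score of peak minus minimum over baseline fluorescence ratio after K+ and Tl+ stimulus; positive B-score means potentiation of KCNQ2 with more thallium influx and brighter signal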
Target sequence (O88943 whole entry, looked up): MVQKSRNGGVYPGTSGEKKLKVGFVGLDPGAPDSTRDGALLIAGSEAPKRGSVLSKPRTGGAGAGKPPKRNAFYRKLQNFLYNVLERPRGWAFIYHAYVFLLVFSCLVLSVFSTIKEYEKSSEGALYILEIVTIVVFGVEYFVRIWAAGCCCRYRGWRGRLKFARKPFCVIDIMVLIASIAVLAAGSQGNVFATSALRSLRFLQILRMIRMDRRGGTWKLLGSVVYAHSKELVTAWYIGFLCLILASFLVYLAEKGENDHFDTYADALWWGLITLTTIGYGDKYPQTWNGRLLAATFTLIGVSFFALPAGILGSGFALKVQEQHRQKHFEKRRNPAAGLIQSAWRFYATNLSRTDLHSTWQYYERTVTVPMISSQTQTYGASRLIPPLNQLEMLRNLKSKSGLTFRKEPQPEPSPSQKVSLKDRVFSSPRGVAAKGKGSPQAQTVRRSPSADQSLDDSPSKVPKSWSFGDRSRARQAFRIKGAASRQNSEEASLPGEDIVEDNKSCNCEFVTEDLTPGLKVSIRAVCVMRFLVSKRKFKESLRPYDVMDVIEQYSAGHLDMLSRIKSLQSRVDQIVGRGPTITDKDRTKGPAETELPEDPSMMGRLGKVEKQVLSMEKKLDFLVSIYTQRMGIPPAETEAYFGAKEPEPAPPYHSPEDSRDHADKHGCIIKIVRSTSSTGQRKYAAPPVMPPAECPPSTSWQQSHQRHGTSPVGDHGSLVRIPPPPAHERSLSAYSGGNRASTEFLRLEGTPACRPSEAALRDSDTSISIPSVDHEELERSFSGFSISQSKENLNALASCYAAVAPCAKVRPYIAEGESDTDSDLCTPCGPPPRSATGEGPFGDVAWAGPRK
KCNQ2 inh: blocks the rat KCNQ2 potassium channel; O88943; CHO-K1 KCNQ2, FluxOR thallium flux, 20 min; stronger effect = lower value; B-score at 10 µM; hit rate 1.1% among 310,000;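 active = fluorescence ratio B-score at most minus 3 library SDs, with starting brightness B-score within 2 library SDs, cut at about -5.5 in these data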
Kir21 confirm: confirmation of mouse Kir2.1 potassium channel inhibitors | shares compounds with KCNQ2 pot | Tl flux remaining, % of negative control (stronger effect = lower value), % at 10 µM | Kir2.1-expressing cells, FluxOR thallium flux fluorescence; stronger effect = lower value | hit rate 41% among 2,300;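 active = Primary-screen hit whose thallium flux fell at least 3 control SD below untreated wells in both duplicates, with normal baseline fluorescence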
HEK293 ctr: counter-screen for Kir2.1 inhibitors: effect in parental HEK293 cells; AID 2105; FluxOR signal as % of negative control (100 = no effect), % at 10 µM; hit rate 19% among 2,300; shares compounds with KCNQ2 pot; FluxOR thallium flux fluorescence; 0% = unstimulated blank wells;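 active = dye signal at least 3 control SD above or below untreated wells in both duplicates, raw fluorescence within 3, either direction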;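 also: percent is based on the flux ratio of peak minus minimum fluorescence over baseline F0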
CHO-K1 ctr: counter-screen for KCNQ2 potentiators: effect in parental CHO-K1 cells; shares compounds with KCNQ2 pot; FluxOR thallium flux fluorescence; zero = vehicle mean+3SD, 100% = vehicle-minus-blank window; activity increase over 3SD of controls, % at 10 µM; hit rate 43% among 1,200;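 active = signal rise of at least 3 SD above the untreated control mean, in both duplicate wells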;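 also: counter screen of KCNQ2 potentiator hits so any rise reflects channel-independent effects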
KCNQ1 sel pot: selectivity of KCNQ2 potentiators: effect on human KCNQ1. AID 2283. CHO KCNQ1 stable, FluxOR thallium flux fluorescence; beyond 3SD, as % of vehicle-control signal. activation over 3SD threshold, % at 10 µM. hit rate 28% among 1,200. shares compounds with KCNQ2 pot;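 active = fluorescence ratio rise of at least 3 SD of vehicle wells above their mean, in both replicate wells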
KCNQ2 pot confirm: confirmation of rat KCNQ2 potassium channel potentiators; AID 2287; hit rate 68% among 1,200; shares compounds with KCNQ2 pot; potentiation, less the hit threshold, % at 10 µM; CHO-KCNQ2 cells, FluxOR thallium flux fluorescence;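 active = fluorescence ratio rising 3 SD or more over the vehicle control mean in both replicates, plus primary screen hit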;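 also: peak minus minimum thallium fluorescence divided by baseline after K/Tl stimulus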
Kir21 spec: selectivity of KCNQ2 potentiators: effect on mouse Kir2.1 | HEK293 Kir2.1, FluxOR thallium flux fluorescence | activity over 3SD threshold, % at 10 µM | shares compounds with KCNQ2 pot | hit rate 2% among 1,200;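 active = fluorescence ratio rise of at least 3 SD above the vehicle-control mean, seen in both replicates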
KCNQ2 W236L pot: rat KCNQ2 W236L mutant potentiation by KCNQ2 potentiators. CHO KCNQ2-W236L, automated patch clamp current. shares compounds with KCNQ2 pot. current increase over 3SD of negative controls (%), stronger effect = higher value, % at 25 µM. hit rate 10% among 940. AID 2558;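 active = current increase at least 3 SD of the untreated controls above them in both duplicate recordings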
A number is an active result; 0 = inactive; - = no result given. An excerpt weighted towards active compounds, which were near 1.6% of everything screened.

SMILES	KCNQ2 pot	KCNQ2 inh	Kir21 confirm	HEK293 ctr	others
CC(C)(C)NC(=O)NC(=O)CSc1n[nH]c(-c2ccccc2Br)n1	-	0	-	-
Cc1cccc(C)c1OCC(O)CN1CCC(CN2C(=O)c3cccc4cccc(c34)C2=O)CC1 (stereo not given)	5.7	0	0	0	CHO-K1 ctr=50;KCNQ1 sel pot=0;KCNQ2 pot confirm=0;Kir21 spec=0
CC12CCC(=O)N1C(C(=O)N1CCN(S(=O)(=O)c3ccc(F)c(F)c3)CC1)CS2 (stereo not given)	0	0	-	-
CC(=O)c1cccc(NC(=O)NCc2ccc3c(c2)OCO3)c1	0	0	-	-
CCCCc1cc(=O)oc2cc(OCC(=O)NCCN3CCOCC3)ccc12	0	0	-	-
COc1ccc(C2c3ccc4ccccc4c3Oc3ncn(CCCN(C)C)c(=N)c32)cc1 (stereo not given)	0	-6.1	36%	0
Cc1ccc(S(=O)(=O)N2CCCC2CNC(=O)C(=O)NCCN2CCOCC2)cc1 (stereo not given)	-	0	-	-
CCc1ccc(C(C)NC(=O)/C=C/c2ccc(Br)cc2)cc1 (stereo not given)	8.72	0	0	0	CHO-K1 ctr=0;KCNQ1 sel pot=0;KCNQ2 pot confirm=23.8;Kir21 spec=0;KCNQ2 W236L pot=0
O=C(Nc1cccc(-c2cccc(Cl)c2)c1)C1CCN(Cc2ccc(CO)o2)CC1	-	0	63.0%	0
COc1ccc(CN(C)CC2CCCN(CCc3ccc(F)cc3)C2)cc1OC (stereo not given)	-	0	62%	0
COc1cc(CN(C)CC2CCCN(CCc3ccc(F)cc3)C2)c(Cl)cc1O (stereo not given)	0	0	-	-
O=[N+]([O-])c1cc2cccnc2c2ncccc12	-	0	-	-
O=C(c1ccc(Cn2cc([N+](=O)[O-])cn2)o1)N1CCCCCC1	0	0	-	-
C/C=C/c1ccc(OCC(O)CNCCc2ccc(OC)cc2)c(OC)c1 (stereo not given)	-	0	0	0
COCCn1c(=S)[nH]c2sc3c(c2c1=O)CCC(C)C3 (stereo not given)	16	0	0	0	CHO-K1 ctr=0;KCNQ1 sel pot=3.6;KCNQ2 pot confirm=71;Kir21 spec=11;KCNQ2 W236L pot=0
OC(CNCCc1ccc(Cl)cc1)COc1cc(Cl)ccc1Cl (stereo not given)	-	0	24%	122%
CC1=CC(C#N)(C#N)C(C#N)(C#N)C(c2ccccc2)N1 (stereo not given)	-	0	-	-
O=C(Oc1ccc(-c2nnco2)cc1)C1CCN(C(=O)c2ccc(F)cc2)CC1	0	0	-	-
CCOC(=O)c1c(NC(=S)Nc2ccc(OC)cc2)sc2c1CCC2	-	0	-	-
OCC[C@@H]1C[C@H](O)[C@@H](O)[C@]2(CCc3ccccc3CO2)O1	-	0	-	-
CC(C)OC(=O)c1c(NS(=O)(=O)c2ccccc2)sc2c1CCCC2	0	0	0	0
O=C(COc1ccccc1[N+](=O)[O-])NNC(=O)Nc1cccc2ccccc12	0	0	-	-
COc1ccc(-c2cc(C3CCN(C(=O)OC(C)(C)C)CC3)[nH]n2)cc1	-	0	-	-
C=CCNC(=O)N1CCC(c2nc3ccccc3s2)CC1	-	0	-	-
CCOc1ccccc1NC(=O)c1csc(C)c1C	-	0	-	-
SMILES	KCNQ2 pot	KCNQ2 inh	Kir21 confirm	HEK293 ctr	others
COc1ccccc1C(=O)NC(CCSC)C(=O)OC(C)C(N)=O (stereo not given)	0	0	-	-
CC(CCc1ccccc1)NC(=O)Cc1ccccc1 (stereo not given)	-	0	-	-
COc1cccc(CNC(=O)c2ccc(C)c(NC3=NC4CS(=O)(=O)CC4S3)c2)c1 (stereo not given)	0	0	-	-
Cc1ccc2nsnc2c1S(=O)(=O)Nc1cccc2nsnc12	6.1	0	0	238%
N=c1sccn1CC(=O)Nc1ccc([N+](=O)[O-])cc1Cl	-	0	-	-
Cc1ccc2c(C)c(C(=O)N3CCN(c4cnccn4)CC3)oc2c1C	-	0	-	-
O=C(O)CC1(CC(=O)Nc2ccccc2Br)CCCC1	-	0	-	-
Cc1ccccc1C(=O)NNC(=O)C(=O)Nc1cccc(Cl)c1C	14	0	0	275%	CHO-K1 ctr=0;KCNQ1 sel pot=0;KCNQ2 pot confirm=21;Kir21 spec=0;KCNQ2 W236L pot=0
CC(=O)Nc1ccc(/C(C)=N/Nc2nc(N3CCOCC3)nc(N3CCOCC3)n2)cc1	-	0	-	-
COc1cc(C(=O)OCC(=O)NC2CCCC2)cc(NC(=O)c2ccco2)c1OC	11	0	0	0	CHO-K1 ctr=0;KCNQ1 sel pot=0;KCNQ2 pot confirm=0;Kir21 spec=0
O=C(/C=C/c1c(Cl)cccc1Cl)NCCCn1ccnc1	-	0	-	-
CCCCN(C)C(=S)Nc1ccc2nc3n(c(=O)c2c1)CCCCC3	0	0	-	-
COc1cc(Cl)c(C)cc1NC(=O)CC1CCCC1	5.8	0	0	0	CHO-K1 ctr=0;KCNQ1 sel pot=0;KCNQ2 pot confirm=24;Kir21 spec=0;KCNQ2 W236L pot=0
Cc1cccc(N2CCN(C(=O)c3ccc4c(c3)NC(=O)C(CSCc3cccc(F)c3)N4)CC2C)c1 (stereo not given)	-	0	-	-
CCn1nc(C(=O)OCC(=O)c2ccc(F)cc2)c2ccccc2c1=O	0	0	-	-
Cc1ccc2[nH]c(=O)c(CN(C(=O)c3cccc([N+](=O)[O-])c3)C(C)C)cc2c1	-	0	-	-
COc1ccc(CCNC(=O)C2CCC(C(C)(C)C)CC2)cc1OC (stereo not given)	-	0	48.0%	0
CCCC(=O)Nc1ccc(NCc2ccc(C)s2)cc1	22	0	0	0	CHO-K1 ctr=0;KCNQ1 sel pot=0;KCNQ2 pot confirm=85;Kir21 spec=0;KCNQ2 W236L pot=0
CC1Cc2cc(S(=O)(=O)CCC(=O)NCc3ccco3)ccc2N1C(=O)C1CC1 (stereo not given)	0	0	-	-
NC1=NC(=O)C(Cc2ccc(Br)cc2)S1 (stereo not given)	-	0	-	-
Cc1ccccc1CN1CCC(n2nccc2NC(=O)CCCc2ccccc2)CC1	0	0	-	-
CCC1=C(c2ccc(C)cc2)S(=O)(=O)N=C1N1CCC(C(=O)NCCCN2CCCCC2C)CC1 (stereo not given)	-	0	-	-
CSc1ccc(/C=N/NC(=O)c2cccs2)cc1	14	0	0	0	CHO-K1 ctr=11;KCNQ1 sel pot=0;KCNQ2 pot confirm=0;Kir21 spec=0
Cc1cccc(OCC(=O)Nc2ccccc2N2CCCC2)c1C	-	0	-	-
COc1ccc(OC)c(NC(=O)c2ccc(Cl)cc2)c1	6.52	0	0	0	CHO-K1 ctr=0;KCNQ1 sel pot=0;KCNQ2 pot confirm=9.8;Kir21 spec=0;KCNQ2 W236L pot=0
COc1ccc(S(=O)(=O)Nc2cc3c4c(c2)CCN4C(=O)CC3)cc1OC	-	0	-	-
CC(C)c1nc(SCC(=O)c2ccc(F)cc2)c2ccccc2n1	10.6	0	0	0	CHO-K1 ctr=0;KCNQ1 sel pot=0;KCNQ2 pot confirm=36.0;Kir21 spec=0;KCNQ2 W236L pot=0
Cc1c(C)n(Cc2ccccc2)c2ccc(C(=O)OCCCN(C)C)cc12	-	0	24%	0

Source: PubChem BioAssay (Johns Hopkins Ion Channel Center)
